Experimental data as given in PubChem BioAssay (Tox21).
Records with an inconclusive call do not appear. Calls of active or inactive are those of the source. Calls come from the whole dose curve; as a rule, active = well fitted activation curve with a large enough effect in the signal ratio in the repeat runs (not every such curve was filed as active); inconclusive = weak or mixed curves; inactive = flat fitted curve, though single readings scatter; the % refers to the signal ratio.

experiment: qHTS assay to identify small molecule agonists of the hypoxia (HIF-1) signaling pathway (AID 1224846); conditions: HRE-bla ME-180 cells, beta-lactamase ratio, 17 h; series mostly up to 76.8 µM
Description: U.S. Tox21 Program National Center for Advancing Translational Sciences [NCATS] NIH Chemical Genomics Center [NCGC] U.S. Environmental Protection Agency [EPA] National Institutes of Environmental Health Sciences [NIEHS] National Toxicology Program [NTP] U.S. Food and Drug Administration [FDA] Tox21 Assay Overview: Hypoxia-inducible factor-1 (HIF-1) is the major hypoxia-regulated transcription factor that controls cellular responses to low oxygen concentration. HIF-1 is composed of two subunits: hypoxia responsive HIF-1-alpha and constitutively expressed HIF-1-beta, which is also known as aryl hydrocarbon receptor nuclear translocator. During hypoxic conditions, HIF-1-alpha heterodimerizes with HIF-1-beta and translocates into the nucleus where the HIF-1 complex binds to the hypoxia-response element (HRE) and activates expression of target genes such as VEGF (vascular endothelial growth factor). The HIF-1 pathway is essential to normal growth and development, and is involved in the pathophysiology of cancer, inflammation, and ischemia. Using a beta-lactamase reporter-gene under control of the hypoxia response element, a cell-based assay [CellSensor(TM) HRE-bla ME-180 from Life Technologies, Carlsbad, CA] was used to measure hypoxia-induced signaling. Tox21 10K library compounds were measured for their ability to induce the reporter gene activity.
Tox21 Assay Protocol Summary: HRE-bla ME-180 cells were dispensed at 2,000 cells per well in 6 uL of assay medium containing 0.5% dialyzed FBS into black wall/clear-bottom 1536-well plates using a Multidrop Combi (Thermo Scientific, Waltham, MA) dispenser. After the assay plates were incubated at 37C and 5% CO2 for 5 hrs, 23 nL of compounds dissolved in DMSO, positive controls or DMSO only was transferred to each well of the assay plate using a Pintool station (Kalypsys, San Diego, CA). The assay plates were incubated at 37C and 5% CO2 for 17 hrs. One uL of LiveBLAzerTM B/G FRET substrate (CCF4-AM) (Life Technologies) was added to each well using a Flying Reagent Dispenser (Aurora Discovery, San Diego, CA).

Structure (SMILES)	outcome
O=C(c1ccc(O)cc1)c1ccc(O)cc1O	inactive
COCC(=O)O	inactive
O=Nc1ccc(O)cc1	inactive
CCc1ccccc1O	inactive
Nc1c(S(=O)(=O)O)cc(Br)c2c1C(=O)c1ccccc1C2=O	inactive
CCCCCCCCCCCCN	inactive
C=CC(=O)OCCCCCCCC(C)C	inactive
O=S(=O)(O)c1cc(S(=O)(=O)O)c2c(N=Nc3ccccc3)c(O)ccc2c1	inactive
S=c1nc[nH]c2nc[nH]c12	inactive
CCCCCCCCCC(=O)O	inactive
CCCCCCC(C)(C)S	inactive
CCOC(=O)[C@H](CCc1ccccc1)N[C@@H](C)C(=O)N1Cc2ccccc2C[C@H]1C(=O)O	inactive
CC(C)(N=C=O)c1cccc(C(C)(C)N=C=O)c1	inactive
CCCCNC(N)=O	inactive
COC(=O)c1ccccc1O	inactive
NC(=O)NNc1ccccc1	inactive
NC(=O)/N=N/C(N)=O	inactive
CCC(C)C=O (stereo not given)	inactive
OC1CCCC1	inactive
NCc1cccc(CN)c1	inactive

Structure (SMILES)	outcome
COCC(C)O (stereo not given)	inactive
CCCCCCCCCCC=CC1CC(=O)OC1=O (stereo not given)	inactive
CCCCCCCCC	inactive
CCc1ccc(O)cc1	inactive
CN(C)c1ccc(C(=N)c2ccc(N(C)C)cc2)cc1	inactive
CCCCOCCOCCOC(=O)CCCCC(=O)OCCOCCOCCCC	inactive
O=C(Cl)c1c(Cl)c(Cl)c(C(=O)Cl)c(Cl)c1Cl	inactive
Clc1ccc(Cl)c(Cl)c1Cl	inactive
O=S(=O)(O)CCS	inactive
C=C1C2CCC(C2)C1(C)C (stereo not given)	inactive
Cc1cc(=O)[nH]c(C(C)C)n1	inactive
Oc1ccc2ccccc2c1	inactive
O=C(Oc1ccccc1)c1ccc(O)cc1	inactive
O=C1CCCCC1	inactive
CCCCC/C=C\C/C=C\CCCCCCCC(=O)OC	inactive
CCCCCC/C=C/CCCCCCCC(=O)O	inactive
CCCCOCCO	inactive
CC(C)(C)C(=O)C1C(=O)c2ccccc2C1=O	inactive
CCOC(=O)/C=C\C(=O)OCC	inactive
CN(C)c1cccc(O)c1	inactive
